Drawing on PMC8384837, “Expanding the binding specificity for RNA recognition by a PUF domain”, this text covers binding signal for seven sequences.

Where a chain is given by its changes, count along the chain named.

What all share (test): yeast three-hybrid, YBZ-1, SC-Leu-His + 0.5 mM 3-AT, 4 days
What all share (details): tags: N-Gal4 AD-HA kept; label: inside an RPR1-promoter hybrid RNA with tandem MS2 sites; ssRNA

The target in assay [1] is PUM1 PUF domain R1-GQK (Homo sapiens, UniProt Q14671 828-1176, S863G;R864Q;Q867K). The procedure, abridged:
(§1)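 Each repeat of the Pumilio-1 PUF domain was randomized at its three base-contacting residues, and these libraries were co-expressed from a centromeric plasmid with matching RNA elements in strain YBZ-1. After four days on SC-Leu (input) or SC-Leu-His + 0.5 mM 3-AT (selection), the repeat regions were PCR-amplified and Illumina-sequenced. The interaction score compares variant frequency between input and selection as a log change, computed in log2 with a pseudocount of 1 for absent variants.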

Assay [2] addresses PUM1 PUF domain R1-KYS (Homo sapiens, UniProt Q14671 828-1176, S863K;R864Y;Q867S). The procedure, abridged: as §1
Assay [3] concerns the target PUM1 PUF domain R1-RGM (Homo sapiens, UniProt Q14671 828-1176, S863R;R864G;Q867M). The procedure, abridged: as §1
For assay [4], the target named is T1, PUM1 PUF domain R6-CYR (Homo sapiens, UniProt Q14671 828-1176, N1043C;Q1047R).
T1 sequence: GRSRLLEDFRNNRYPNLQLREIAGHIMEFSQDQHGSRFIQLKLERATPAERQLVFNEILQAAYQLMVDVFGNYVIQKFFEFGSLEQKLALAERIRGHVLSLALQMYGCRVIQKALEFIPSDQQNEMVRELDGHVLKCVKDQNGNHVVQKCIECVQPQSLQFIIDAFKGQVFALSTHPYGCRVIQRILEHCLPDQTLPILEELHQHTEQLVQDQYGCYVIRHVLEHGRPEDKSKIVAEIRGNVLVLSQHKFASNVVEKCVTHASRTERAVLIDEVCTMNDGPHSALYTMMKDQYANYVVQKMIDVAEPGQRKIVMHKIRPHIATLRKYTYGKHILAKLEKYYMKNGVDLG
Summed up:
as §1

Assay [5] addresses PUM1 PUF domain R8-YWR (Homo sapiens, UniProt Q14671 828-1176, N1122Y;Y1123W;Q1126R). Summed up: as §1
The target in assay [6] is T2, PUM1 PUF domain R6-RFR (Homo sapiens, UniProt Q14671 828-1176, N1043R;Y1044F;Q1047R).
T2 sequence: T1 sequence with C216R, Y217F
The procedure, abridged: as §1

The target of assay [7] is PUM1 PUF domain R8-TYR (Homo sapiens, UniProt Q14671 828-1176, N1122T;Q1126R). The procedure, abridged: as §1
Assay [8] addresses PUM1 PUF domain R8-TFK (Homo sapiens, UniProt Q14671 828-1176, N1122T;Y1123F;Q1126K). The procedure, abridged:
as §1

The target of assay [9] is PUM1 PUF domain R3-RAY (Homo sapiens, UniProt Q14671 828-1176, C935R;R936A;Q939Y). Summed up: as §1

Take “GGCUAGAACUAGUGGAUCCCCCGGCGCCCGGCGGCUCGAGCCCGGGUAAGUGUAAAUCGUCUGCAUGCCGCCGGGCGCCAUGCCUGCAGGUCGACUCUAGAAAACAUG”: the figures for the binding signal in [1], in assay [2] and in [3] were 3.53 log2 enrichment (interaction score), 5.18 log2 enrichment (interaction score) and 0.98 log2 enrichment (interaction score), respectively.

With “GGCUAGAACUAGUGGAUCCCCCGGCGCCCGGCGGCUCGAGCCCGGGUAAGUGUAAAUAGUCUGCAUGCCGCCGGGCGCCAUGCCUGCAGGUCGACUCUAGAAAACAUG”, the binding signal in [4] was 5.11 log2 enrichment (interaction score); in [5], 4.66 log2 enrichment (interaction score); in assay [6] it was 3.75 log2 enrichment (interaction score); in assay [7], 4.56 log2 enrichment (interaction score); in [8], 2.11 log2 enrichment (interaction score).

“GGCUAGAACUAGUGGAUCCCCCGGCGCCCGGCGGCUCGAGCCCGGGUAAGUGCAAAUAGUCUGCAUGCCGCCGGGCGCCAUGCCUGCAGGUCGACUCUAGAAAACAUG”: the binding signal in [4] is 5.44 log2 enrichment (interaction score).

Consider “GGCUAGAACUAGUGGAUCCCCCGGCGCCCGGCGGCUCGAGCCCGGGUAAGCGUAAAUAGUCUGCAUGCCGCCGGGCGCCAUGCCUGCAGGUCGACUCUAGAAAACAUG”, for which the values for the binding signal in assay [5], in assay [7] and in assay [8] were 4.53 log2 enrichment (interaction score), 5.46 log2 enrichment (interaction score) and 5.88 log2 enrichment (interaction score), respectively.

Consider “GGCUAGAACUAGUGGAUCCCCCGGCGCCCGGCGGCUCGAGCCCGGGUAAGUGAAAAUAGUCUGCAUGCCGCCGGGCGCCAUGCCUGCAGGUCGACUCUAGAAAACAUG”, for which the binding signal in [6] is 1.66 log2 enrichment (interaction score).

Consider “GGCUAGAACUAGUGGAUCCCCCGGCGCCCGGCGGCUCGAGCCCGGGUAAGUGUAAUUAGUCUGCAUGCCGCCGGGCGCCAUGCCUGCAGGUCGACUCUAGAAAACAUG”, for which the binding signal in assay [9] was 3.92 log2 enrichment (interaction score).

Regarding “GGCUAGAACUAGUGGAUCCCCCGGCGCCCGGCGGCUCGAGCCCGGGUAAGUGUAAAUUGUCUGCAUGCCGCCGGGCGCCAUGCCUGCAGGUCGACUCUAGAAAACAUG”, in assay [3], the binding signal was 2.74 log2 enrichment (interaction score).
